{
  "source": "paper PMC7862700",
  "about": "“An all-to-all approach to the identification of sequence-specific readers for epigenetic DNA modifications on cytosine”",
  "assay_in_all_cases": "DAPPL (digital affinity profiling via proximity ligation, sequencing); 10 mM Tris-HCl pH 7.5, 50 mM NaCl, 1 mM DTT, 4% glycerol, room temperature, 30 min; GST-TFs on glutathione beads, 16-mer random dsDNA library, 0.1% formaldehyde crosslink after washing; high values mean tight binding",
  "conditions_in_all_cases": "protein: recombinant; tags: N-terminal GST; dsDNA, one strand shown",
  "key": {"SPIC": {"biological_target": "T1, SPIC (Homo sapiens, UniProt Q8N5J4 1-248)", "T1 sequence": "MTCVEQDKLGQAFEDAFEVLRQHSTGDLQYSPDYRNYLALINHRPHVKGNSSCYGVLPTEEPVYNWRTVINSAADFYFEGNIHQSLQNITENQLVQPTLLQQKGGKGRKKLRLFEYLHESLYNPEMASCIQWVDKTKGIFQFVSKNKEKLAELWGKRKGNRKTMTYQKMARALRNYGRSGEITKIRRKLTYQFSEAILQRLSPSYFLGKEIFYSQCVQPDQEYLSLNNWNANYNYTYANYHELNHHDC", "summary_of_the_method": "(§1)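 Pools were built from human transcription factors expressed in yeast as GST fusions, captured on glutathione beads and DNA-barcoded, along with a tag-only sample. Incubation with 200 nmole of a 16-mer random double-stranded DNA library lasted 30 min at room temperature in Tris/NaCl/DTT/glycerol buffer, and was followed by washing, 0.1% formaldehyde crosslinking, proximity ligation, PCR amplification and Illumina NextSeq500 sequencing. Binding signal is the quotient of each hexamer's read frequency for a factor and its frequency for the tag-only sample.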"}, "ELK4": {"biological_target": "T2, ELK4 (Homo sapiens, UniProt P28324-2 1-405)", "T2 sequence": "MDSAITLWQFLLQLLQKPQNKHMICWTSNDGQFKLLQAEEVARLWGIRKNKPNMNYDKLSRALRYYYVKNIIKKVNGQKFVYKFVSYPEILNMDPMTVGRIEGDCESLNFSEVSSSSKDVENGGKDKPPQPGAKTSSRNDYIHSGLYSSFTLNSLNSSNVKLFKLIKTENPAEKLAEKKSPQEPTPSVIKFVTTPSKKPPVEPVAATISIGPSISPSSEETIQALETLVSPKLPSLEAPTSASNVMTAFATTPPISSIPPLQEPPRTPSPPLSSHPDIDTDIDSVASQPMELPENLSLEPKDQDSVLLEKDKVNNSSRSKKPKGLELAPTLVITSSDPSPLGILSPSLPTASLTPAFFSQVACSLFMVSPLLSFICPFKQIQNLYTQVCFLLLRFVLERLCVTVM", "summary_of_the_method": "as §1"}, "ERG": {"biological_target": "T3, ERG (Homo sapiens, UniProt P11308 1-479)", "T3 sequence": "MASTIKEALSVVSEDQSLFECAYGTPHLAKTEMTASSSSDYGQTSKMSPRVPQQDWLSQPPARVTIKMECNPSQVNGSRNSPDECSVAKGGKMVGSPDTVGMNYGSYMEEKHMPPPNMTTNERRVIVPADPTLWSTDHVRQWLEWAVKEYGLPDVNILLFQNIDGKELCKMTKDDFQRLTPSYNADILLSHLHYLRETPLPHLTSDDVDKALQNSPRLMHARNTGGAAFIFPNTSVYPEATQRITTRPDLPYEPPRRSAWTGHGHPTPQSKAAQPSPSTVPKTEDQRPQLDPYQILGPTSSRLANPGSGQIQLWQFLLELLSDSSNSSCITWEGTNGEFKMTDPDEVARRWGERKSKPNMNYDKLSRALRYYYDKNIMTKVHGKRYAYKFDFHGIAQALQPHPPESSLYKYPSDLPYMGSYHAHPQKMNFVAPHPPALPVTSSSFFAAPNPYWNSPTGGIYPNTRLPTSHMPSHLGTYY", "summary_of_the_method": "as §1"}, "ELF1": {"biological_target": "ELF1 (Homo sapiens, UniProt P32519 1-619)", "sequence (P32519 whole entry)": "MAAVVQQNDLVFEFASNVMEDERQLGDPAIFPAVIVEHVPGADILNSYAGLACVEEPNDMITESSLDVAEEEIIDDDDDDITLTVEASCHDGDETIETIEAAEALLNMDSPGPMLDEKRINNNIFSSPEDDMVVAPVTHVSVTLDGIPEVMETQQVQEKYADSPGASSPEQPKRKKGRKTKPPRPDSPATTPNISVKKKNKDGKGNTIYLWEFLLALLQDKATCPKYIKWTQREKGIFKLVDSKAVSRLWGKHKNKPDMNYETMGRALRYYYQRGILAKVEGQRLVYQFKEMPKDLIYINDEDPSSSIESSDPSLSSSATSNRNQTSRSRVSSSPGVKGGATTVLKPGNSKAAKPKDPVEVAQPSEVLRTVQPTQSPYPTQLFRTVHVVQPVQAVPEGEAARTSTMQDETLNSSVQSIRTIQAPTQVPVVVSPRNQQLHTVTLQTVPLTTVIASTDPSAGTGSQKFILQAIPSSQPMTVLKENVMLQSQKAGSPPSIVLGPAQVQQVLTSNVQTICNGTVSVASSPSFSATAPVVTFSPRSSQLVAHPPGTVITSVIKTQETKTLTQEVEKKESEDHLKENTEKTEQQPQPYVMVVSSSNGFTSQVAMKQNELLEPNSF", "summary_of_the_method": "as §1"}, "EHF": {"biological_target": "T4, EHF (Homo sapiens, UniProt Q9NZC4 1-300)", "T4 sequence": "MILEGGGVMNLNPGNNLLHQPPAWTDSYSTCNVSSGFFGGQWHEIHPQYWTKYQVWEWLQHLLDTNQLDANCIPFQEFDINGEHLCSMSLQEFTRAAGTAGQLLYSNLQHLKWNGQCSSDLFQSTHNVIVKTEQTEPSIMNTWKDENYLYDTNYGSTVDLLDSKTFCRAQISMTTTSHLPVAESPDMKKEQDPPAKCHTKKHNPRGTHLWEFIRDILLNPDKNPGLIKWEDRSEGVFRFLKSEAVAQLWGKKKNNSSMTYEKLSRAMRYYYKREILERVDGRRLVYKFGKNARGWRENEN", "summary_of_the_method": "as §1"}, "SPIB": {"biological_target": "SPIB (Homo sapiens, UniProt Q01892 1-262)", "sequence (Q01892 whole entry)": "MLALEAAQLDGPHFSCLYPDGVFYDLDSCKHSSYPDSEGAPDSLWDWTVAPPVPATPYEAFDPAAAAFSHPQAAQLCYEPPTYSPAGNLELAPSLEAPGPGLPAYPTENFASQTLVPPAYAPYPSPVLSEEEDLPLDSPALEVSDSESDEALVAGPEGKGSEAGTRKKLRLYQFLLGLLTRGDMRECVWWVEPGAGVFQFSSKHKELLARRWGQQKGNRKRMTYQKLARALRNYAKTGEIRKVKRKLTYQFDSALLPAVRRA", "summary_of_the_method": "as §1"}, "ELF4": {"biological_target": "ELF4 (Homo sapiens, UniProt Q99607 1-663)", "sequence (Q99607 whole entry)": "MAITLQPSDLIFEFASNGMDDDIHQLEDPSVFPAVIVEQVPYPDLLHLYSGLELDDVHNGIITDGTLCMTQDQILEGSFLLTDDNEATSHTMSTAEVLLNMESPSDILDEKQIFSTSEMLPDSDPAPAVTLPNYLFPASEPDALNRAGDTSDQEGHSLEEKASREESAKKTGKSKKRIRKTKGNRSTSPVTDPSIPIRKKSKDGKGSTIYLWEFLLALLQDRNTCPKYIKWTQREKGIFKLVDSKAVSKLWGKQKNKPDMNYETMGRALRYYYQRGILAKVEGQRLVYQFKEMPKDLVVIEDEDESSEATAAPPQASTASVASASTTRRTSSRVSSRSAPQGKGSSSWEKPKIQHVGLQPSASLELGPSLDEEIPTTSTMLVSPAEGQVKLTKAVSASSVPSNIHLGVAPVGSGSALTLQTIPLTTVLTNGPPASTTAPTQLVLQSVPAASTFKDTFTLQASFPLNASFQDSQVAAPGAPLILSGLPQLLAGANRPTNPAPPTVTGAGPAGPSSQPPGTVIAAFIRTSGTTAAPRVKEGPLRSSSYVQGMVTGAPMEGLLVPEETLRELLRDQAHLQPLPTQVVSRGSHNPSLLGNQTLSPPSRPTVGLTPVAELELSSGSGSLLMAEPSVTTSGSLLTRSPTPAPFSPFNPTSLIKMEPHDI", "summary_of_the_method": "as §1"}, "ETV2": {"biological_target": "T5, ETV2 (Homo sapiens, UniProt O00321 1-342)", "T5 sequence": "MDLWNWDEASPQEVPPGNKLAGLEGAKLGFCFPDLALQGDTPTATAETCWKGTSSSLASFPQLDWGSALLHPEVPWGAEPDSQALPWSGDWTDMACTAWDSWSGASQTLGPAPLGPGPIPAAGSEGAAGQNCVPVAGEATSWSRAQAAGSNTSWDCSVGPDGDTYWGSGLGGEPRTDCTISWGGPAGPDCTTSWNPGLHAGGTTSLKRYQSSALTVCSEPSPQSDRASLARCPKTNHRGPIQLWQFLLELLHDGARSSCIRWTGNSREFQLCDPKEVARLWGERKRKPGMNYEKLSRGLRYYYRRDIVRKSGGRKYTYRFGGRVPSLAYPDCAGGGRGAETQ", "summary_of_the_method": "as §1"}, "ELF3": {"biological_target": "T6, ELF3 (Homo sapiens, UniProt P78545 1-371)", "T6 sequence": "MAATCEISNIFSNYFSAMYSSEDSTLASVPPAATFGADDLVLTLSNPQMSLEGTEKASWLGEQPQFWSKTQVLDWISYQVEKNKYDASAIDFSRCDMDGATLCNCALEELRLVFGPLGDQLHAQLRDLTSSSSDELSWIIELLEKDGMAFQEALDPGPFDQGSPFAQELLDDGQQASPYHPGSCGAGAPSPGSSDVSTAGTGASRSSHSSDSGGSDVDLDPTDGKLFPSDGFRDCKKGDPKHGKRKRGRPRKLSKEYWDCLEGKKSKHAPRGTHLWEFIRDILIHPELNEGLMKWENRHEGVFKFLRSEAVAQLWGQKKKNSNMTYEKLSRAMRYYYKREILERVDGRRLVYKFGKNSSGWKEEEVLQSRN", "summary_of_the_method": "as §1"}, "ETV1": {"biological_target": "ETV1 (Homo sapiens, UniProt P50549 1-477)", "sequence (P50549 whole entry)": "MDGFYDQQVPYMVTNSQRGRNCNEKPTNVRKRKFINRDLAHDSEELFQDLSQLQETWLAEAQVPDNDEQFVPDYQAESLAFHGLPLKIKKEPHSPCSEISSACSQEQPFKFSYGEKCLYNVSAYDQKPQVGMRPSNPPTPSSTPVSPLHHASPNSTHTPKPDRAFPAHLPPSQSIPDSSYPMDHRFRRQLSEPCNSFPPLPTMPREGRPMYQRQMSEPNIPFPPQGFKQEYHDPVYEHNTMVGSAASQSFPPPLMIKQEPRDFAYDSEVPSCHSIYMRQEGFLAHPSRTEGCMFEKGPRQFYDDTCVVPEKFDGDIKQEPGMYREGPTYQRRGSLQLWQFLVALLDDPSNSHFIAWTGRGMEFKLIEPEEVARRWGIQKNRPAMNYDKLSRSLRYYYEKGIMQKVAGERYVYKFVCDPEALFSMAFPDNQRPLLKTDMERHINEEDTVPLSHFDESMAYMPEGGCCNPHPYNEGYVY", "summary_of_the_method": "as §1"}, "ERF": {"biological_target": "T7, ERF (Homo sapiens, UniProt P50548 1-548)", "T7 sequence": "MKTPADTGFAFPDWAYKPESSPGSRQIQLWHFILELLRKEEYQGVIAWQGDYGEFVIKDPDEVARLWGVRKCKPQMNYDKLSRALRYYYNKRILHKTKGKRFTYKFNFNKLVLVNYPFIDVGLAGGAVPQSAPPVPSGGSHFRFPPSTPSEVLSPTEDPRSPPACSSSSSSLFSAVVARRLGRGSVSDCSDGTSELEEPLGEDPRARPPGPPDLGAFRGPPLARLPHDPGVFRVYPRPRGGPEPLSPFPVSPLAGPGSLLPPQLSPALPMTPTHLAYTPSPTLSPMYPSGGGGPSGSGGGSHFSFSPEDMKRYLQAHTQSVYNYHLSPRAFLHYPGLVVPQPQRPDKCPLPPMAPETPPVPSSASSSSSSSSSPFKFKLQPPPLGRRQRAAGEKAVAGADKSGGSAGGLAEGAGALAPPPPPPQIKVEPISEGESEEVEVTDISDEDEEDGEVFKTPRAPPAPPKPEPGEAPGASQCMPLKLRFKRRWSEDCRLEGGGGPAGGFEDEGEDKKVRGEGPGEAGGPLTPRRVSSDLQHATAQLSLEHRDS", "summary_of_the_method": "as §1"}, "ETV3L": {"biological_target": "T8, ETV3L (Homo sapiens, UniProt Q6ZN32 1-361)", "T8 sequence": "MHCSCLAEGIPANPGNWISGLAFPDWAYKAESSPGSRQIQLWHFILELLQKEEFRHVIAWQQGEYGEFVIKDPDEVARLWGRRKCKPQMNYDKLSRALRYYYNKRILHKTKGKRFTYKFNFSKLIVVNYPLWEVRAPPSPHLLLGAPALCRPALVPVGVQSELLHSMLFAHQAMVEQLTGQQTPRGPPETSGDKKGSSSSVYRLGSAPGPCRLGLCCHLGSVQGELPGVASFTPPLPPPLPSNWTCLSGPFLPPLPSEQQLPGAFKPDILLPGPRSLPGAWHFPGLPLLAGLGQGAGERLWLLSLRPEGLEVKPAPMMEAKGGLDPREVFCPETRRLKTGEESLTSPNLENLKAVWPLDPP", "summary_of_the_method": "as §1"}, "ETS2": {"biological_target": "T9, ETS2 (Homo sapiens, UniProt P15036 1-469)", "T9 sequence": "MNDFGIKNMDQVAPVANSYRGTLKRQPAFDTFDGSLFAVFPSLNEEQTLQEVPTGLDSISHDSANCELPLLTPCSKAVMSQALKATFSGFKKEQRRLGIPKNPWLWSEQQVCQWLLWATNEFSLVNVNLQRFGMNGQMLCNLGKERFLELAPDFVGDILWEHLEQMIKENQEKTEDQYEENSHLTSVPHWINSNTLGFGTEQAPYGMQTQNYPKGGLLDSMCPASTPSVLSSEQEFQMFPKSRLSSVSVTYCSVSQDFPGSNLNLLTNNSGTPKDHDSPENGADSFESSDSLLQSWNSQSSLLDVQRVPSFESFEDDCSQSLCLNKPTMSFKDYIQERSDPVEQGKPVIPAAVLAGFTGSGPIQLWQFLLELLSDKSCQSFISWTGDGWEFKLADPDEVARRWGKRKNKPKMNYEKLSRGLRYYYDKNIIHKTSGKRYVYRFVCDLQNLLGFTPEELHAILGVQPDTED", "summary_of_the_method": "as §1"}, "SPDEF": {"biological_target": "T10, SPDEF (Homo sapiens, UniProt O95238 1-335)", "T10 sequence": "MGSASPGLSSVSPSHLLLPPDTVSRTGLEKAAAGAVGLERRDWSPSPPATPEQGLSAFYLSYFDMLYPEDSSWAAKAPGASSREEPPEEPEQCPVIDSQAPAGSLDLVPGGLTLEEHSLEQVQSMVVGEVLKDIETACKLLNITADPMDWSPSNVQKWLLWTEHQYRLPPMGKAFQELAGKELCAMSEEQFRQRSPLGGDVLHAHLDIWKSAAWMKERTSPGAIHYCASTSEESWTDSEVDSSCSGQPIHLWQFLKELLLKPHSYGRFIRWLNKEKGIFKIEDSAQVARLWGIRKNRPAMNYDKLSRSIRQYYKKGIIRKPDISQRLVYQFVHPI", "summary_of_the_method": "as §1"}, "ELF5": {"biological_target": "T11, ELF5 (Homo sapiens, UniProt Q9UKW6-2 1-255)", "T11 sequence": "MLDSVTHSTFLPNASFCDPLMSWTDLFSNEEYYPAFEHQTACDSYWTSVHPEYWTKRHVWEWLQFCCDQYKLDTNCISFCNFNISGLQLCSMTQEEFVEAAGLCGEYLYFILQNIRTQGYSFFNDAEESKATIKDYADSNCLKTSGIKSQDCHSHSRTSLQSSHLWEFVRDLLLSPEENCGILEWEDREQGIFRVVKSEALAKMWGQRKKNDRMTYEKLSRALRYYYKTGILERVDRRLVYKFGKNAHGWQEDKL", "summary_of_the_method": "as §1"}, "ETV3": {"biological_target": "T12, ETV3 (Homo sapiens, UniProt P41162-2 1-143)", "T12 sequence": "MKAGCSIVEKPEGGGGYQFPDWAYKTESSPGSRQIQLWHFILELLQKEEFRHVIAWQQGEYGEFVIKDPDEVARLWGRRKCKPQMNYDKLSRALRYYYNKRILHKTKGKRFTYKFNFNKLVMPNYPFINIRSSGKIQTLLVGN", "summary_of_the_method": "as §1"}},
  "data": [
    {"sequence": "GTTGTC", "values": [
      {"measurement": "binding signal", "setting": "SPIC", "value": "1.1 fold enrichment (6-mer frequency, TF over GST control)"},
      {"measurement": "binding signal", "setting": "ELK4", "value": "1.02 fold enrichment (6-mer frequency, TF over GST control)"}
    ]},
    {"sequence": "AGGCAC", "values": [
      {"measurement": "binding signal", "setting": "SPIC", "value": "1.03 fold enrichment (6-mer frequency, TF over GST control)"}
    ]},
    {"sequence": "GTGTCT", "values": [
      {"measurement": "binding signal", "setting": "ERG", "value": "1.1 fold enrichment (6-mer frequency, TF over GST control)"},
      {"measurement": "binding signal", "setting": "ELF1", "value": "1.06 fold enrichment (6-mer frequency, TF over GST control)"},
      {"measurement": "binding signal", "setting": "EHF", "value": "1.06 fold enrichment (6-mer frequency, TF over GST control)"},
      {"measurement": "binding signal", "setting": "SPIB", "value": "1.03 fold enrichment (6-mer frequency, TF over GST control)"},
      {"measurement": "binding signal", "setting": "SPIC", "value": "1.16 fold enrichment (6-mer frequency, TF over GST control)"},
      {"measurement": "binding signal", "setting": "ELF4", "value": "1.02 fold enrichment (6-mer frequency, TF over GST control)"},
      {"measurement": "binding signal", "setting": "ETV2", "value": "1.15 fold enrichment (6-mer frequency, TF over GST control)"},
      {"measurement": "binding signal", "setting": "ELF3", "value": "1 fold enrichment (6-mer frequency, TF over GST control)"},
      {"measurement": "binding signal", "setting": "ETV1", "value": "1.09 fold enrichment (6-mer frequency, TF over GST control)"},
      {"measurement": "binding signal", "setting": "ERF", "value": "1.06 fold enrichment (6-mer frequency, TF over GST control)"},
      {"measurement": "binding signal", "setting": "ETV3L", "value": "1.09 fold enrichment (6-mer frequency, TF over GST control)"},
      {"measurement": "binding signal", "setting": "ETS2", "value": "1.03 fold enrichment (6-mer frequency, TF over GST control)"},
      {"measurement": "binding signal", "setting": "SPDEF", "value": "1.09 fold enrichment (6-mer frequency, TF over GST control)"},
      {"measurement": "binding signal", "setting": "ELF5", "value": "1.13 fold enrichment (6-mer frequency, TF over GST control)"},
      {"measurement": "binding signal", "setting": "ETV3", "value": "1.02 fold enrichment (6-mer frequency, TF over GST control)"}
    ]}
  ]
}
